Assay outcomes deposited in PubChem BioAssay by Broad Institute.
DUX4 inh = inhibitors of DUX4-driven ZSCAN4 reporter expression, primary screen, 293T cells, Gaussia and Italica luciferase; 293T-iDUX4 ZSCAN4-Gaussia luciferase reporter, 24 h; hits give low values; activity change, negative = inhibition, % (concentration not given with the values); 37,000 tested, 0.8% active; AID 1224904, 2016;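 active = mean inhibition of at least 10% in the main channel, exceeding the control channel by a set limit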;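 note: 0% = median of neutral control wells and -100% = median of positive control wells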
* = called active by the depositor; ! = not active in a repeat. The sample as a whole holds a higher share of hits than the screen did.

SMILES | DUX4 inh
O=C(NCCN1CCCCC1)[C@@H]1N[C@@H]2c3ccc(-c4ccncc4)c(=O)n3C[C@@H]2[C@H]1CO | -2.6
COc1ccc(C#Cc2ccc([C@H]3[C@H]4CN(C(=O)Nc5ccccc5F)CCCCN4[C@H]3CO)cc2)cc1 | -6.1
COc1ccc2c3c(n(C)c2c1)[C@@H](CO)N(S(C)(=O)=O)CC31CCN(CC2CCCCC2)CC1 | -20.7*
N#Cc1cccc(-c2ccc(C3[C@@H]4CN(C(=O)C5CCOCC5)C[C@H]3N4)cc2)c1 (stereo partly drawn) | 1.1
O=C(c1cccc(F)c1)N1CC[C@@H]2[C@H]1c1cc(-c3ccccc3F)ccc1N[C@@H]2CO | 1.1
CCc1cnc(N2[C@@H](C#N)[C@H](c3ccc(C4=CCCC4)cc3)[C@@H]2CO)s1 | -3.3
C[C@H]1CN([C@@H](C)CO)S(=O)(=O)c2ccc(Br)cc2O[C@H]1CN(C)S(=O)(=O)c1ccccc1F | 1.5
CN1CCCCN2[C@H](C1)[C@H](c1ccc(C#Cc3ccccc3F)cc1)[C@@H]2CO | -6.2
CN1c2ccc(-c3ccccc3)cc2[C@H]2[C@H](CCN2C(=O)CN2CCOCC2)[C@@H]1CO | 21.8
COc1cccc(CN2[C@@H]3CNC[C@H]2[C@H]3c2ccc(-c3ccccc3OC)cc2)c1 | 7.5
Cc1ccccc1-c1ccc(C2[C@@H]3CN(C(=O)c4cnccn4)C[C@H]2N3)cc1 (stereo partly drawn) | 3.9
C[C@H]1CN([C@@H](C)CO)S(=O)(=O)c2ccc(C#CC3CC3)cc2O[C@H]1CN(C)C(=O)c1cccc(F)c1 | 1.3
CO[C@@H]1CN(C)C(=O)c2ccc(NC(=O)c3nc4ccccc4s3)cc2OC[C@@H](C)N(Cc2cccnc2)C[C@H]1C | -64.9*
COc1cc(CN2CC3(CCN(C(=O)NC(C)C)CC3)c3c(n(C)c4cc(OC)ccc34)[C@@H]2CO)cc(OC)c1 | -4.7
C/C=C/c1ccccc1[C@@H]1[C@@H](C#N)N(C(=O)NC2CCCCC2)[C@H]1CO | -3.2
O=C(Nc1cccc(F)c1)N1CC(=O)N2[C@H](CO)[C@@H](c3ccc(C#CCC4CCCC4)cc3)[C@@H]2C1 | -1.8
O=C1[C@@H](Cc2ccccc2)CCn2cc(nn2)COCC2CCCN12 (stereo partly drawn) | -0.1
CC(=O)N1CC(=O)N2[C@H](CO)[C@H](c3ccc(C#Cc4cccnc4)cc3)[C@@H]2C1 | -10.9*
O=C(c1ccccc1)N1CC[C@@H]2[C@H]1c1cc(C#Cc3cccc(F)c3)ccc1N[C@@H]2CO | -3.8
C/C=C/c1ccccc1[C@@H]1[C@H](C#N)N(C(C)=O)[C@H]1CO | 17.0
OC[C@H]1[C@@H](c2ccc(C#CC3(O)CCCC3)cc2)[C@H]2CN(Cc3ccncc3)CCCCN21 | 14.9
O=C(N[C@@H]1CC[C@H](CCNS(=O)(=O)c2ccc(Cl)cc2)O[C@@H]1CO)c1ccccn1 | -1.8
CC(C)(O)C#Cc1ccc([C@H]2[C@@H](CO)N3CCCCN(C(=O)c4ccc(F)cc4)C[C@H]23)cc1 | -4.8
CCC(=O)N1CC[C@@H]2[C@@H](CO)N(C)c3ccc(-c4cccc(F)c4)cc3[C@@H]21 | 9.9
C[C@@H]1CN([C@H](C)CO)C(=O)c2ccccc2-c2ccccc2CO[C@H]1CN(C)S(=O)(=O)c1ccc([N+](=O)[O-])cc1 | 0.5
SMILES | DUX4 inh
O=C(c1ccc(F)cc1)N1CC[C@@H]2[C@H](CO)Nc3ccc(C#Cc4ccccc4F)cc3[C@@H]21 | -29.6*
COCCNC(=O)C[C@H]1C[C@H]2c3cc(NC(=O)Nc4ccccc4F)ccc3O[C@H]2[C@H](CO)O1 | -3.1
COc1ccc(C#Cc2ccc([C@H]3[C@H](CO)N4CCCCN(Cc5ccccc5F)C[C@@H]34)cc2)cc1 | -21.2*
COCCNC(=O)C[C@@H]1C[C@H]2c3cc(NC(=O)Nc4ccccc4F)ccc3O[C@H]2[C@H](CO)O1 | -5.6
COc1ccccc1-c1ccc(C2[C@@H]3CN(S(=O)(=O)c4ccc(C)cc4)C[C@H]2N3)cc1 (stereo partly drawn) | -33.7*!
COc1ccc2c3c(n(C)c2c1)[C@@H](CO)N(CC1CC1)CC31CN(C(=O)c2ccccc2)C1 | -32.1*
O=C(Cc1ccncc1)N1CC[C@@H]2[C@@H](CO)Nc3ccc(-c4cccc(F)c4)cc3[C@@H]21 | -9.2
O=C(C[C@@H]1C[C@H]2c3cc(NC(=O)Nc4ccccc4F)ccc3O[C@H]2[C@@H](CO)O1)NCCc1ccccc1 | -21.6*
CCC(=O)N1[C@H](CN(C)C(C)=O)[C@H](c2ccc(-c3ccc(F)cc3)cc2)[C@@H]1CO | -0.4
CC(C)NC(=O)N(C)C[C@@H]1Oc2ccc(NS(=O)(=O)c3ccc(Cl)cc3)cc2C(=O)N([C@H](C)CO)C[C@@H]1C | 2.3
COc1ccc(C#Cc2ccc([C@@H]3[C@@H](CO)N4CCCCN(Cc5ccccc5F)C[C@@H]34)cc2)cc1 | -29.9*
C[C@H]1CN([C@@H](C)CO)C(=O)c2cc(C#CC(C)(C)O)cnc2O[C@@H]1CN(C)C(=O)C1CCOCC1 | 1.5
CN1c2ccc(-c3cccc(F)c3)cc2[C@@H]2[C@@H](CCN2C(=O)C2CCC2)[C@H]1CO | -35.4*
O=C(C[C@H]1C=C[C@H](NC(=O)Nc2ccc(C(F)(F)F)cc2)[C@H](CO)O1)NCc1ccccn1 | 1.8
O=C(c1ccc(F)cc1)N1CC[C@@H]2[C@H]1c1cc(C#Cc3ccccc3F)ccc1N[C@@H]2CO | -1.4
COc1ccc2c3c([nH]c2c1)[C@@H](CO)N(C(=O)c1ccncc1)CC31CCN(C(=O)NC(C)C)CC1 | 15.6
C[C@@H]1CN([C@H](C)CO)C(=O)CCCn2cc(nn2)CO[C@@H]1CN(C)C(=O)Nc1ccccc1 | -1.1
O=C(Cc1ccncc1)NCC[C@H]1CC[C@H](NC(=O)C2CCOCC2)[C@H](CO)O1 | 3.7
COc1ccc2c3c(n(C)c2c1)[C@@H](CO)N(C(=O)c1ccncc1)CC31CCN(C)CC1 | 6.9
OC[C@@H]1[C@H](c2ccc(C#CC3(O)CCCC3)cc2)[C@H]2CN(Cc3ccncc3)CCCCN12 | 2.5
COCC(=O)Nc1ccc2c(c1)C(=O)N(C)C[C@@H](OC)[C@@H](C)CN(C(C)=O)[C@@H](C)CO2 | 5.7
CN1C(=O)c2cc(NC(=O)C3CC3)ccc2OC[C@@H]2O[C@H](CC(=O)NCCN3CCCC3)CC[C@H]21 | 3.2
COc1ccc(C#Cc2ccc([C@@H]3[C@@H](CO)N4CCCCN(Cc5ccccc5F)C[C@H]34)cc2)cc1 | -18.8*
O=S(=O)(c1ccccc1F)N1C[C@@H]2N[C@H](C1)C2c1ccc(-c2cncnc2)cc1 (stereo partly drawn) | -14.3*
O=C(c1cccc(F)c1)N1CCCCN2[C@H](C1)[C@@H](c1ccc(/C=C/c3ccccc3)cc1)[C@@H]2CO | -41.1*
SMILES | DUX4 inh
O=C(N[C@@H]1C=C[C@@H](CC(=O)N2CCN(c3ccccc3)CC2)O[C@@H]1CO)c1ccccc1 | 10.3
O=C(C[C@@H]1CC[C@@H]2[C@H](COC[C@@H](O)CN2S(=O)(=O)c2ccccc2)O1)NCc1ccc2c(c1)OCO2 | 2.8
COc1cccc(S(=O)(=O)Nc2ccc3c(c2)C(=O)N(C)C[C@H](OC)[C@@H](C)CN(Cc2ccccc2F)[C@H](C)CO3)c1 | -3.7
COc1cccc(S(=O)(=O)N2C[C@@H]3N[C@H](C2)C3c2ccc(-c3ccccc3F)cc2)c1 (stereo partly drawn) | -68.6*!
Cc1ccccc1S(=O)(=O)N1[C@@H]2CNC[C@H]1C2c1ccc(-c2cccc(C#N)c2)cc1 (stereo partly drawn) | -8.4
CN1c2ccc(-c3cccc(F)c3)cc2[C@H]2[C@H](CCN2C(=O)c2ccncc2)[C@@H]1CO | -0.9
